Results published in the supplement of paper PMC12282887.
± gives the standard deviation of the averaged measurements.

Tested on: E. coli BW25113 marRABp lux reporter
Assay: promoter activity interaction Z-score (Lux/OD deviation from empty-vector control); higher = stronger promoter induction by the compound
Protocol: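 E. coli BW25113 (wild type or ΔmarA/ΔsoxS/Δrob) carrying pTU175 luxCDABE promoter reporters was grown in LB in 384-well plates at 37°C with each of 94 compounds at 4 two-fold concentrations, in biological duplicates. Luminescence and OD600 were read every 30 min for 12 h and integrated as AUC over 8 h (0-8 h WT, 1-9 h mutants). Lux AUC was divided by OD AUC; the interaction score is the residual of a Huber robust fit of each promoter against the empty-vector control, then Z-transformed per promoter.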

Compound	promoter activity interaction Z-score (1.7 µg/ml, genetic background: wild type)	promoter activity interaction Z-score (1.7 µg/ml, genetic background: ΔmarA)	promoter activity interaction Z-score (1.7 µg/ml, genetic background: Δrob)	promoter activity interaction Z-score (1.7 µg/ml, genetic background: ΔsoxS)	promoter activity interaction Z-score (3.5 µg/ml, genetic background: wild type)	promoter activity interaction Z-score (3.5 µg/ml, genetic background: ΔmarA)	promoter activity interaction Z-score (3.5 µg/ml, genetic background: Δrob)	promoter activity interaction Z-score (3.5 µg/ml, genetic background: ΔsoxS)	promoter activity interaction Z-score (6.9 µg/ml, genetic background: wild type)	promoter activity interaction Z-score (6.9 µg/ml, genetic background: ΔmarA)	promoter activity interaction Z-score (6.9 µg/ml, genetic background: Δrob)	promoter activity interaction Z-score (6.9 µg/ml, genetic background: ΔsoxS)	promoter activity interaction Z-score (13.9 µg/ml, genetic background: wild type)	promoter activity interaction Z-score (13.9 µg/ml, genetic background: ΔmarA)	promoter activity interaction Z-score (13.9 µg/ml, genetic background: Δrob)	promoter activity interaction Z-score (13.9 µg/ml, genetic background: ΔsoxS)	promoter activity interaction Z-score (3.1 µg/ml, genetic background: wild type)	promoter activity interaction Z-score (3.1 µg/ml, genetic background: ΔmarA)	promoter activity interaction Z-score (3.1 µg/ml, genetic background: Δrob)	promoter activity interaction Z-score (3.1 µg/ml, genetic background: ΔsoxS)	promoter activity interaction Z-score (6.1 µg/ml, genetic background: wild type)	promoter activity interaction Z-score (6.1 µg/ml, genetic background: ΔmarA)	promoter activity interaction Z-score (6.1 µg/ml, genetic background: Δrob)	promoter activity interaction Z-score (6.1 µg/ml, genetic background: ΔsoxS)	promoter activity interaction Z-score (12.2 µg/ml, genetic background: wild type)	promoter activity interaction Z-score (12.2 µg/ml, genetic background: ΔmarA)	promoter activity interaction Z-score (12.2 µg/ml, genetic background: Δrob)	promoter activity interaction Z-score (12.2 µg/ml, genetic background: ΔsoxS)	promoter activity interaction Z-score (24.5 µg/ml, genetic background: wild type)	promoter activity interaction Z-score (24.5 µg/ml, genetic background: Δrob)
NC(=O)c1cc[n+](CC2=C(C(=O)[O-])N3C(=O)[C@@H](NC(=O)[C@@H](c4ccccc4)S(=O)(=O)O)[C@H]3SC2)cc1 [Cefsulodin]	0.0888 ± 0.07	-0.156 ± 0.32	-0.151 ± 0.05	-0.273 ± 0.013	0.026 ± 0.046	-0.154 ± 0.15	-0.188 ± 0.075	-0.12 ± 0.063	-0.199 ± 0.15	-0.257 ± 0.49	-0.271 ± 0.049	-0.324 ± 0.025	1.24 ± 1.6	0.729 ± 0.25	0.241 ± 0.029	0.341 ± 0.012	–	–	–	–	–	–	–	–	–	–	–	–	–	–
COc1ccc(C[C@H](N)C(=O)N[C@H]2[C@@H](O)[C@H](n3cnc4c(N(C)C)ncnc43)O[C@@H]2CO)cc1 [Puromycin]	–	–	–	–	–	–	–	–	–	–	–	–	–	–	–	–	0.00293 ± 0.13	0.189 ± 0.15	0.309 ± 0.18	0.0658 ± 0.096	0.213 ± 0.31	0.623 ± 0.33	0.273 ± 0.14	0.534 ± 0.15	0.362 ± 0.15	0.61 ± 0.46	0.305 ± 0.046	0.522 ± 0.076	1.38 ± 0.23	2.58
